Here are results for 40 molecules from PubChem BioAssay (NCI).

Compounds without any hit were thinned out: in the full panel of roughly 83,000, 20% have a hit.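 Step 1: grow cells in 96-well plates. Step 2: add test compound at a single concentration. Step 3: incubate 48 h. Step 4: record percent growth.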 A number with no mark means an inactive call. Activity calls are given as the source filed them. Rule for the calls: active = growth percent below 10; inactive = the rest.

This assay deals with MDA-MB-468 breast. The assay can be described thus: NCI-60 one-dose screen, 48 h (100 = growth as untreated, 0 = no growth, -100 = all killed). The note with it: 10 µM unless noted.

As to `O=C1c2ccccc2C(=O)c2cc(Cn3c[n+](Cc4ccc5ccccc5c4)c4ccccc43)ccc21`, the growth was -27.6% (active).

`NC1CCC(Nc2nc(NCc3ccc(-c4cccs4)nc3)c3ncn(C4CCCC4)c3n2)CC1` (stereo not given): the growth is -65.8% (active).

On to `O=C1[C@H]2Cc3c([nH]c4ccccc34)[C@@H](c3c(Cl)cccc3Cl)N2C(=O)CN1C1CCN(CC2CCCCC2)CC1`, for which the growth was 80.5%.

`Cc1ccccc1NC(=O)Nc1nc2ccc([N+](=O)[O-])cc2s1`: the growth is -3.68% (active).

Turning to `OCCNc1nccc(N2CCN(c3ccnc4cc(Cl)ccc34)CC2)n1`, the growth was 54.8%.

Consider `O=C(/C(=C/c1ccccc1)CBr)c1ccccc1`, for which the growth was -10% (active).

Regarding `N#CC1(C#N)C2=C(CCCC2)NC(c2c(F)cccc2Cl)C1(C#N)C#N` (stereo not given), the growth was 53%.

Regarding `Cc1ccccc1-n1nnc(C(=O)Nc2nc3ccc(F)cc3s2)c1C`, the growth is 32.8%.

On to `COc1cc(CSc2nc3ccc(C)cc3c(=O)n2-c2ccccc2)cc(OC)c1OC`, for which the growth was -8.37% (active).

`COc1ccc2nc3ccccc3c(NCc3ccc(F)cc3)c2c1`: the growth was -23.9% (active).

Consider `COc1ccc(Oc2nc(Nc3ccc(N4CCOCC4)cc3)ncc2NC(=O)Nc2cccc(OC)c2)cc1`, for which the growth was 90.1%.

On to `CCOC(=O)c1cc(C(=O)c2cc(OC)cc(OC)c2)n2ncccc12`, for which the growth is 26.3%.

For the molecule `COC(=O)[C@@H](C)CNS(=O)(=O)N(c1cc(C(F)(F)F)cc(C(F)(F)F)c1)C1CCN(Cc2ccc(F)cc2)CC1`, the growth is 23.6%.

Turning to `COc1ccc(/C=N\NC(=O)c2ccncc2)cc1O`, the growth was 92.8%.

Turning to `O=C(O)c1ccc2c(c1Sc1ccccc1)C(=O)c1ccccc1C2=O`, the growth was 97.9%.

Turning to `O=C(NNC(=O)c1cccc(Cl)c1)c1ccccc1`, the growth is 94.4%.

For `COc1ccc2nc3ccccc3c(NCc3ccccc3)c2c1`, the growth was -9.89% (active).

With `COc1cc(Nc2c(C#N)cnc3cc(OCCCN4CCN(C)CC4)c(OC)cc23)c(Cl)cc1Cl`, the growth was 56.2%.

Take `CC(C)CCN(CCCNc1c2c(nc3cc(Cl)ccc13)CCCC2)CCC(C)C`: the growth was 22.6%.

For the molecule `COc1cc(/C=C/C(=O)c2ccc(N3CCN(C)CC3)cc2)ccc1F`, the growth was 35%.

Take `Brc1ccsc1Br`: the growth is 103%.

In the case of `O=C(CCn1cc[n+](CC(=O)c2ccc(-c3ccccc3)cc2)c1)Nc1cccc2cccnc12`, the growth is -16.8% (active).

`COc1ccc(C2NC(=O)C(C#N)c3c2sc2c(F)cccc32)cc1` (stereo not given): the growth was 33.7%.

With `CCCCCCN(CCCCCC)CCCNc1nccc2ccccc12`, the growth is -6.34% (active).

In the case of `c1ccc(-c2nc([P+](c3ccccc3)(c3ccccc3)c3ccccc3)c(N3CCOCC3)o2)cc1`, the growth was -22.5% (active).

On to `Cc1ccc2nc(NC(=O)CSc3nc(-c4ccccc4)c(C#N)c4nnnn34)sc2c1`, for which the growth is 107%.

As for `Cc1cn(-c2cc(NC(=O)c3cncc(C#Cc4cnc5ccc(O[C@@H]6CCOC6)nn45)c3)cc(C(F)(F)F)c2)cn1`, the growth was -74.8% (active).

On to `COc1cc(-c2nc(-c3ccccc3)[nH]c2-c2ccnc(NCCCNS(=O)(=O)c3cccc(F)c3)n2)ccc1F`, for which the growth was 85.1%.

Consider `CC(=O)c1cc(C)c(OC(=O)c2ccccc2)c(C)c1`, for which the growth was 94%.

`O=C(c1nnc(Nc2ccccc2Br)o1)c1c[nH]c2ccccc12`: the growth was 103%.

In the case of `CN(C[C@@H]1COCCO1)S(=O)(=O)Nc1ccc2ccc3ncc(-c4cnn(C)c4)cc3c(=O)c2c1`, the growth is 49.9%.

Consider `O=C(Nc1ccc(Cl)cc1F)c1cc(Cl)ccc1O`, for which the growth was -20.2% (active).

On to `CCCCCCCCc1ccc(CCC(N)(CO)CO)cc1`, for which the growth is -93.1% (active).

`CC(C)c1[nH]ncc1-c1nc2ccc3[nH]ncc3c2c2c1CCCC2`: the growth is 69.3%.

Regarding `O=C(NC(=S)Nc1ccccn1)c1ccccc1`, the growth is 45.1%.

In the case of `CC(C)(C)c1ccc(C(=O)N/N=C/c2ccc(O)cc2O)cc1`, the growth was -32.5% (active).

Regarding `COc1ccc2c(c1)/C(=C/c1cc(OC)c(OC)c(OC)c1)C(=O)N2C`, the growth is 25.9%.

As to `C[C@H]1[C@H](C)CC[C@]2(COC(=O)CCC(=O)O)CC[C@]3(C)C(=CC[C@@H]4[C@@]5(C)CCCNC(C)(C)[C@@H]5CC[C@]43C)[C@H]12`, the growth is 69% [100 µM].

Take `CCCCC(=O)Nc1ncc(Cc2ccccc2Cl)s1`: the growth is 14.1%.

Consider `CCOC(=O)C(C(=O)OCC)C1CCCCC1`, for which the growth was 105%.
